Measurements reported in article PMC8384837, “Expanding the binding specificity for RNA recognition by a PUF domain”.

target: PUM1 PUF domain R2-LWS (Homo sapiens, UniProt Q14671 828-1176, N899L;Y900W;Q903S); assay: yeast three-hybrid, YBZ-1, SC-Leu-His + 0.5 mM 3-AT, 4 days; settings: tags: N-Gal4 AD-HA kept; label: inside an RPR1-promoter hybrid RNA with tandem MS2 sites; ssRNA
In short: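 The interaction score is the log change in how often each variant appears, from input to selection. Frequencies came from PCR-amplified, Illumina-sequenced repeat regions of Pumilio-1 PUF domain libraries grown in strain YBZ-1 (LexA–MS2 coat fusion, HIS3 reporter) alongside matching RNA elements. Input plates were SC-Leu and selection plates were SC-Leu-His + 0.5 mM 3-AT, each for four days, and the log2 calculation used a pseudocount of 1 where a variant was absent.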

Sequence	binding signal
GGCUAGAACUAGUGGAUCCCCCGGCGCCCGGCGGCUCGAGCCCGGGUAAGUGUAAAGAGUCUGCAUGCCGCCGGGCGCCAUGCCUGCAGGUCGACUCUAGAAAACAUG	4.16 log2 enrichment (interaction score)
GGCUAGAACUAGUGGAUCCCCCGGCGCCCGGCGGCUCGAGCCCGGGUAAGUGUAAAUAGUCUGCAUGCCGCCGGGCGCCAUGCCUGCAGGUCGACUCUAGAAAACAUG	2.23 log2 enrichment (interaction score)
GGCUAGAACUAGUGGAUCCCCCGGCGCCCGGCGGCUCGAGCCCGGGUAAGUGUAAAAAGUCUGCAUGCCGCCGGGCGCCAUGCCUGCAGGUCGACUCUAGAAAACAUG	7.72 log2 enrichment (interaction score)
